High-throughput results deposited in PubChem BioAssay by National Center for Advancing Translational Sciences (NCATS).
ClpP mod: qHTS Assay for Activators of ClpP. ATP-dependent Clp protease proteolytic subunit (Bacillus subtilis (strain 168)), P80244. purified B. subtilis ClpP, FRET peptide cleavage, 20 min. Potency, µM (highest dose often 57.5 µM), inactives show at the top dose activity change, negative = active. 340,000 compounds, 1.9% hits. AID 651965, 2013; active = well fitted falling curve with a large enough effect; inconclusive = small, poorly fitted or top-dose-only effect; inactive = no such curve, though single readings can be large or run the other way; also: the source files actives as falling curves though it sought activators and does not explain the sign; nearly all actives have a fitted effect of over 65% in size
Target sequence (P80244 whole entry, looked up): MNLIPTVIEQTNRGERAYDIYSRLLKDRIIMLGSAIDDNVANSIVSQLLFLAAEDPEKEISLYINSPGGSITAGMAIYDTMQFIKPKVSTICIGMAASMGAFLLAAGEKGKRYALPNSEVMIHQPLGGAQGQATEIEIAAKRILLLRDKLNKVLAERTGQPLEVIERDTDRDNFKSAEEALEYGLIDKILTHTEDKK
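Buffer: 100 mM Tris/HCl pH8, 100 mM KCl, 0.05% low protease BSA, 2.5% glycerol, 0.01% Tween-20. ClpP 10 microg/mL final; 20 min RT; delta FRET normalized to ADEP and DMSO controls.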
USP2a inh: inhibitors of human ubiquitin-specific protease USP2a; Potency, µM (series often up to 38.3 µM), for inactives: at the highest dose activity change, negative = inhibition, most hits filed as inhibitors; 330,000 compounds, 0.01% hits; O75604; USP2 core, Ub-CHOP2 coupled fluorogenic reporter, 485/531;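 also: plate controls were DMSO wells for no effect and full inhibition by NEM control for full effect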
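Cell-free coupled assay: 10nM USP2 core preincubated 30min RT with compound in Tris-HCl pH 8.0/CaCl2/CHAPS buffer, then 25nM Ub-CHOP2 and 25nM reporter substrate; fluorescence (Ex 485/Em 531) read after 60min RT, normalized to NEM inhibition, concentration-response curves fitted.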
GALK inh: galactokinase (human) inhibition; P51570; Purified GALK, Kinase-Glo residual ATP luminescence; Potency, µM (titrated, usually from 57.5 µM), for the others: at the top dose activity change, negative = inhibition, most hits filed as inhibitors; 270,000 compounds, 0.007% hits; also: % is scaled to controls: 0 for no effect and ±100 for the full control effect
Target sequence (P51570 whole entry, looked up): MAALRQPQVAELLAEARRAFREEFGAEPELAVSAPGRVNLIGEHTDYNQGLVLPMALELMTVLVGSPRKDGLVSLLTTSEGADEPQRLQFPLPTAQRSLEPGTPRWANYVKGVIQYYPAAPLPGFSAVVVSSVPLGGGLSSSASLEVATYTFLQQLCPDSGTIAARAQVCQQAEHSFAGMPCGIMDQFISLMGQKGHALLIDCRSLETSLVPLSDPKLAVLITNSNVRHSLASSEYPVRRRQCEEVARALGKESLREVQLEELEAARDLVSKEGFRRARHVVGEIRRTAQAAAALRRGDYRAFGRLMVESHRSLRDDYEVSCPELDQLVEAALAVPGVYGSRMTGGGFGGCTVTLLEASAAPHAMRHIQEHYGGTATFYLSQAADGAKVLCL
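Quantitative HTS: GALK 5 nM, ATP 35 uM, galactose 100 uM, 1 h room temperature, then luciferase-based ATP detection.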
Eya2 phos inh: blocks the phosphatase activity of human Eya2; O00167; recombinant Eya2, OMFP fluorescence dephosphorylation (OMFP is methylfluorescein phosphate); Potency, µM (doses to about 76.9 µM), without a hit: top-dose activity, negative = inhibition, usual class: inhibitors; 330,000 compounds, 0.006% hits; AID 488837; also: % is scaled to controls: 0 for no effect and ±100 for the full control effect
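Eya2 (0.2 uM) preincubated 10 min at ambient with compound, then OMFP substrate added at 50 uM; 10 min reaction in 50 mM HEPES pH 7.5, 50 mM NaCl, 5 uM MgCl2, 0.05% BSA, 1 mM DTT. Fluorescence read at Ex 485/Em 525 nm.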
* hit, by the source's call; ! = not active in a repeat. Many of the other results were omitted from the sample, so hits are more common in it than they were. Unless noted, calls follow the shape of the dose curve; as a rule, active = well fitted inhibition curve with a large enough effect; inconclusive = small, poorly fitted or top-dose-only effect, or effect the other way; inactive = flat fitted curve, though single readings scatter. Potency is read from the fitted curve at half-maximal effect.

For CCC(C)Sc1cccc(-c2nc3cc(C)ccn3c2NC2CCCCC2)c1 (stereo not given) the results were ClpP mod 14µM*!, USP2a inh 3% and Eya2 phos inh -3%.
`O=[N+]([O-])c1ccc(C2CCCC/C2=N/OCc2ccccc2F)c([N+](=O)[O-])c1` (stereo not given) gave ClpP mod 1%, USP2a inh -2%, GALK inh -1% and Eya2 phos inh -5%.
For CCOc1cc(/C=N/NC(=O)c2cc(C)[nH]n2)ccc1OC(=O)c1ccc([N+](=O)[O-])cc1 the results were USP2a inh 0%, GALK inh -7% and Eya2 phos inh -10%.
COc1ccc(-c2nnc(Nc3nc4c(OC)cccc4s3)o2)c(OC)c1 was read as ClpP mod 16µM*, USP2a inh 3%, GALK inh -8% and Eya2 phos inh -25%.
For CNC(=O)c1ccsc1NC(=O)CCS(=O)(=O)c1ccccc1 the results were ClpP mod -5%, USP2a inh 1%, GALK inh -2% and Eya2 phos inh -6%.
`COCCn1c(=NC(=O)c2ccc(S(=O)(=O)N3CCOCC3)cc2)sc2cc(S(N)(=O)=O)ccc21` gave ClpP mod 0%, USP2a inh 4%, GALK inh -2% and Eya2 phos inh 3%.
CCOC(=O)c1nn(-c2ccc3c(c2)OCCO3)cc1O was read as USP2a inh -2%, GALK inh 2% and Eya2 phos inh -4%.
For Cn1c(-c2ccc3nc(N)sc3c2)nc2cc(N)ccc21 the results were ClpP mod 10µM*, USP2a inh 4%, GALK inh 7% and Eya2 phos inh -8%.
Screening COC(=O)C1(C)CCc2cc(OC)ccc2C1=O (stereo not given) returned ClpP mod -1%, USP2a inh 1%, GALK inh -3% and Eya2 phos inh 4%.
`CC(C)CNC(=O)COc1ccc2c3c(c(=O)oc2c1)CCC3` gave ClpP mod 25µM*, USP2a inh 0%, GALK inh -1% and Eya2 phos inh 6%.
`Cn1ccnc1Sc1ccc(C(N)=O)cc1[N+](=O)[O-]` gave ClpP mod 32µM*, USP2a inh -1%, GALK inh -2% and Eya2 phos inh 3%.
CC(OC(=O)c1snc(C(=O)NC2CCCCC2)c1N)C(=O)NC(C)(C)C (stereo not given) was read as ClpP mod 28µM*, USP2a inh -2%, GALK inh -7% and Eya2 phos inh -3%.
`COC(=O)c1nn(-c2ccc3c(c2)CCN3C(C)=O)cc1O` gave ClpP mod 7.1µM*, USP2a inh 0%, GALK inh 13% and Eya2 phos inh 4%.
CCOC(=O)c1[nH]c2ccc(OCC)cc2c1NC(=O)CN1CCCC(C)C1 (stereo not given) was read as ClpP mod 14µM*, USP2a inh -8%, GALK inh -2% and Eya2 phos inh -13%.
C=CCN(CC=C)C(=S)Nc1ccc2nsnc2c1 was read as ClpP mod -1%, USP2a inh 1%, GALK inh 0% and Eya2 phos inh 4%.
Screening CCN1CCN(C(=O)CCCCCn2c(=O)[nH]c3cc(C(=O)OC)ccc3c2=O)CC1 returned ClpP mod 25µM*, USP2a inh 3%, GALK inh 5% and Eya2 phos inh 18%.
`CCCNC(=O)c1cnc2sc(N3CCCCC3)nn2c1=O` gave ClpP mod 4%.
For Cc1cc2oc(=O)cc(CN3CCCCC3)c2cc1Cl the results were ClpP mod -3%.
`CCOC(=O)COc1ccccc1C1Nc2ccccc2C(=O)N1c1cccc(Cl)c1` (stereo not given) gave ClpP mod 25µM*, USP2a inh 3%, GALK inh -3% and Eya2 phos inh inconclusive.
Screening COc1ccc2c(c1)C1=NN(/C(C)=C/C(C)=O)C(c3ccc(F)cc3)C1CC2 (stereo not given) returned ClpP mod 20µM*, USP2a inh 2%, GALK inh -4% and Eya2 phos inh 8%.
`CSc1ccc2[nH]c(=O)cc(C)c2c1` gave ClpP mod 35µM*, USP2a inh -2%, GALK inh -1% and Eya2 phos inh -4%.
COc1ccc(C(=O)COC(=O)c2ccc(Cl)nc2)cc1OC was read as ClpP mod 22µM*, USP2a inh 0% and Eya2 phos inh 4%.
Screening CC(C)c1ccc(NC(=O)c2cn(C3CCCCC3)c(=O)c3c2c2ccccc2n3C)cc1 returned ClpP mod 25µM*.
Screening N#Cc1c(N)nc2c(c1-c1ccco1)CCCCC2 returned ClpP mod -20%.
For CCCOc1cc(C)c(S(=O)(=O)NCc2cccs2)cc1C the results were ClpP mod 1%, USP2a inh -11% and Eya2 phos inh -32%.
For N#CC(=C=[N-])C1=C(C#N)C(c2ccccc2F)C([n+]2ccccc2)C(O)(C2CC2)N1 (stereo not given) the results were ClpP mod -3%, USP2a inh -5%, GALK inh 0% and Eya2 phos inh -31%.
`COc1ccc2c(c1)c(=O)oc1cc(OCC(=O)NC3CCCCC3)ccc12` gave ClpP mod 8.9µM*, USP2a inh 0%, GALK inh -4% and Eya2 phos inh -11%.
`O=C(CCN1C(=O)C2C3C=CC(C3)C2C1=O)NCc1cccnc1` (stereo not given) gave ClpP mod 13µM*, USP2a inh 0%, GALK inh -1% and Eya2 phos inh 5%.
For O=C(Cc1ccc(Br)cc1)NC1CCCc2ccccc21 (stereo not given) the results were USP2a inh 0%, GALK inh 9% and Eya2 phos inh 7%.
For O=C(CSc1c2c(nc3cc(Cl)ccc13)CCCC2)NCCN1CCOCC1 the results were USP2a inh 4%, GALK inh -2% and Eya2 phos inh 14%.
CCc1ccc(CNC(=O)c2ccc3c(c2)c(C)c(C)n3Cc2ccccc2)cc1 was read as ClpP mod 25µM*.
Screening CCn1c(=NC(=O)c2ccc(S(=O)(=O)N3CCOCC3)cc2)sc2cccc(OC)c21 returned ClpP mod 32µM*, USP2a inh -5%, GALK inh 1% and Eya2 phos inh 4%.
`Cc1cc(C)c2c(N)c3ccccc3nc2n1` gave ClpP mod 65%, USP2a inh 2%, GALK inh -1% and Eya2 phos inh 8%.
Screening O=C(O)COc1ccc2nsnc2c1Cl returned ClpP mod 14µM*, USP2a inh -1%, GALK inh 7% and Eya2 phos inh -15%.
`Cc1cc(C(=O)COc2ccccc2C(N)=O)c(C)n1C` gave ClpP mod 28µM*, USP2a inh -1%, GALK inh 8% and Eya2 phos inh 9%.
CCOc1ccccc1NC(=O)c1cc2ccccc2oc1=O was read as ClpP mod -1%, USP2a inh 1%, GALK inh 7% and Eya2 phos inh -3%.
